This passage reports composite z-score and z-score results from PubChem BioAssay.

Active and inactive are the calls of the source.

A short description of assay [1]: small molecules captured by biotinylated probe aFSTL3 – biochemical, small-molecule microarray, fluorescence 635/667, stem cell growth factor project, primary screen (AID 1064).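 Further: measures binding of the biotinylated anti-FSTL3 antibody to printed compounds.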 The settings on record: higher = more signal.
A short description of assay [2]: binders from COS7 lysate, DM2A8 probe, primary screen, torsin A project, cell lysate, small-molecule microarray, fluorescence 635/667 (AID 1065). The settings on record: higher = more signal, COS7 lysate expressing mutant human TOR1A.
Assay [3] is described as follows: small molecules captured by biotinylated probe aFGF2 – biochemical, small-molecule microarray, fluorescence 635/667, stem cell growth factor project, primary screen (AID 1067).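 Further: measures binding of biotinylated aFGF2 protein to printed compounds on slides; z-score merges feature fluorescence and signal-to-noise across triplicate slides.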 The settings on record: higher = more signal.
Assay [4] is described as follows: small molecules captured by biotinylated probe aFGF10 – biochemical, small-molecule microarray, fluorescence 635/667, stem cell growth factor project, primary screen (AID 1071).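 Further: score merges 667 nm spot intensity and signal to noise from triplicate slides.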 The settings on record: higher = more signal.
Assay [5] concerns the target Neurogenic locus notch homolog protein 2 (Homo sapiens) (UniProt Q04721). Kind of assay: small molecules binding Notch2 protein – biochemical, small-molecule microarray, 635 nm fluorescence, stem cell growth factors, primary screen (AID 1073). The following applies: higher = more signal.
Assay [6] concerns the target Pro-neuregulin-1, membrane-bound isoform (Homo sapiens) (UniProt Q02297). The assay is described as follows: small molecules binding neuregulin-1 protein – biochemical, small-molecule microarray, fluorescence 635/667, psychiatric disease protein project, primary screen (AID 1075).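 Further: score combines 667 nm spot fluorescence with signal to noise.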 The following applies: NRG1 binding, 635 nm fluorescence, higher = more signal.
The test system of assay [7] is Neuregulin-1 EGF-like domain. Kind of assay: small molecules binding NRG1 EGF domain – biochemical, small-molecule microarray, 635 nm fluorescence, primary screen (AID 1081).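 Further: binding of the protein to compounds printed on small-molecule microarray slides.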 The settings on record: higher = more signal.
Assay [8] is described as follows: FRG1 expression reporter modulators in myotubes – cell-based, C2C12 myotubes, firefly/Renilla luciferase, luminescence, FRG1 inhibition for FSHD, primary screen (AID 1084). The settings on record: FRG1 promoter luciferase, higher = more signal, called active from +8 up or from −8 down.
Assay [9] is described as follows: small molecules captured by biotinylated probe aFST – biochemical, small-molecule microarray, fluorescence 635/667, stem cell growth factor project, primary screen (AID 1086).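 Further: score merges 667 nm fluorescence with signal-to-noise of each printed compound spot.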 The following applies: higher = more signal.
Assay [10] is described as follows: binders of probe aHhip on microarray, primary screen, stem cell growth factor project, biochemical, small-molecule microarray, fluorescence 635/667 (AID 1087).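 Further: score merges spot fluorescence at 667nm with spot signal to noise ratio.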 The settings on record: higher = more signal.
The subject of assay [11] is PRMT1 (protein arginine N-methyltransferase 1). The assay is described as follows: small molecules binding arginine methyltransferase PRMT1 – biochemical, small-molecule microarray, 635 nm fluorescence, primary screen (AID 1088).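 Further: binding of Prmt1 protein to compounds spotted on small-molecule microarray slides.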 The settings on record: higher = more signal.
A short description of assay [12]: growth effects on S. cerevisiae YJM789 – YJM789 clinical isolate, OD600, 24 h, basal, primary screen (AID 1089).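 Further: growth of clinical yeast isolate S. cerevisiae YJM 789 seeded 1000 cells per well; test concentration not given here.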 The settings on record: higher = more signal, called active from +8 up or from −8 down.
Assay [13] can be described thus: S. pombe growth modifiers, basal conditions – strain 972, OD600, 24 h, no modulator, primary screen (AID 1090).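 Further: basal condition with compound alone and no growth modifier present; test concentration not given here.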 The settings on record: S. pombe 972 growth, higher = more signal, called active from +8 up or from −8 down.
Assay [14] can be described thus: budding yeast growth modifiers under rapamycin – strain BY4716, OD600, 96 h, primary screen (AID 1091). Further: test concentration not given here. The settings on record: S. cerevisiae BY4716 + rapamycin, higher = more signal, called active from +8 up or from −8 down.
Assay [15] deals with Torsin-1A-interacting protein 2 (Homo sapiens) (UniProt Q8NFQ8). Kind of assay: small molecules binding lysate-expressed LULL1 – cell lysate, human LULL1 lysate, 635/667 nm fluorescence, primary screen (AID 1092).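 Further: probe is lysate of COS7 cells overexpressing human LULL1; score merges per-feature 667 nm fluorescence with signal-to-noise.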 The settings on record: small-molecule microarray, hLULL1 lysate binding, 635 nm fluorescence; higher = more signal.
Sequence of Torsin-1A-interacting protein 2 (Homo sapiens) (Q8NFQ8 whole entry, looked up): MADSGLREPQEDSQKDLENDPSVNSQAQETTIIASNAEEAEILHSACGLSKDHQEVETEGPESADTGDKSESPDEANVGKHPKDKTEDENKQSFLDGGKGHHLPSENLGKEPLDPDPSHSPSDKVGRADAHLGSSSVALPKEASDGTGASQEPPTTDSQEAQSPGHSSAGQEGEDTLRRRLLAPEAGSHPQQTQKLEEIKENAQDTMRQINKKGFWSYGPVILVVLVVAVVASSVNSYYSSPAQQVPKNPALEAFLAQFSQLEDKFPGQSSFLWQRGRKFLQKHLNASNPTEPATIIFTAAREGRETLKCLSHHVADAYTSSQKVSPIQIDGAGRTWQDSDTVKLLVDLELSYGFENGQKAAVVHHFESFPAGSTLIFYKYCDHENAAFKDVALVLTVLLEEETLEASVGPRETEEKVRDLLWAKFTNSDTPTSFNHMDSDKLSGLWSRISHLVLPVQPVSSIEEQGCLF
Assay [16] is described as follows: optical density change of DRC41 E. coli – strain DRC41, OD650, 24 h, E. coli filamentation project, primary screen (AID 1093).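 Further: MC1000 strain lacking acrAB efflux and sulA so SOS filamentation is blocked; test concentration not given here.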 The settings on record: E. coli DRC41 growth, higher = more signal, called active from +8 up or from −8 down.
Assay [17] can be described thus: probe aLefty2 binding to arrayed compounds – biochemical, biotinylated probe, 635/667 nm fluorescence, primary screen (AID 1094).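 Further: score merges spot fluorescence near 667 nm with spot signal-to-noise ratio.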 The following applies: small-molecule microarray, higher = more signal.
Assay [18] has as its system Noggin (protein binding on small-molecule microarray). The assay is described as follows: small molecules binding Noggin protein – biochemical, 635/667 nm fluorescence, primary screen (AID 1095).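 Further: score merges 667 nm feature fluorescence with signal to noise over triplicate slides.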 The following applies: 635 nm fluorescence, higher = more signal.
Assay [19] deals with Neurogenic locus notch homolog protein 3 (Homo sapiens) (UniProt Q9UM47). The assay is described as follows: small molecules binding NOTCH3 protein – biochemical, 635/667 nm fluorescence, primary screen (AID 1096). The settings on record: small-molecule microarray, 635 nm fluorescence, higher = more signal.
Assay [20] can be described thus: probe aEGFR binding to arrayed compounds – biochemical, biotinylated probe, 635/667 nm fluorescence, primary screen (AID 1097).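 Further: probe is a biotinylated anti-EGFR antibody binding compounds printed on slides; score combines fluorescence near 667 nm and signal to noise of each spot.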 The following applies: small-molecule microarray, higher = more signal.

Sequence of Neurogenic locus notch homolog protein 2 (Homo sapiens) (Q04721 whole entry, looked up, canonical isoform): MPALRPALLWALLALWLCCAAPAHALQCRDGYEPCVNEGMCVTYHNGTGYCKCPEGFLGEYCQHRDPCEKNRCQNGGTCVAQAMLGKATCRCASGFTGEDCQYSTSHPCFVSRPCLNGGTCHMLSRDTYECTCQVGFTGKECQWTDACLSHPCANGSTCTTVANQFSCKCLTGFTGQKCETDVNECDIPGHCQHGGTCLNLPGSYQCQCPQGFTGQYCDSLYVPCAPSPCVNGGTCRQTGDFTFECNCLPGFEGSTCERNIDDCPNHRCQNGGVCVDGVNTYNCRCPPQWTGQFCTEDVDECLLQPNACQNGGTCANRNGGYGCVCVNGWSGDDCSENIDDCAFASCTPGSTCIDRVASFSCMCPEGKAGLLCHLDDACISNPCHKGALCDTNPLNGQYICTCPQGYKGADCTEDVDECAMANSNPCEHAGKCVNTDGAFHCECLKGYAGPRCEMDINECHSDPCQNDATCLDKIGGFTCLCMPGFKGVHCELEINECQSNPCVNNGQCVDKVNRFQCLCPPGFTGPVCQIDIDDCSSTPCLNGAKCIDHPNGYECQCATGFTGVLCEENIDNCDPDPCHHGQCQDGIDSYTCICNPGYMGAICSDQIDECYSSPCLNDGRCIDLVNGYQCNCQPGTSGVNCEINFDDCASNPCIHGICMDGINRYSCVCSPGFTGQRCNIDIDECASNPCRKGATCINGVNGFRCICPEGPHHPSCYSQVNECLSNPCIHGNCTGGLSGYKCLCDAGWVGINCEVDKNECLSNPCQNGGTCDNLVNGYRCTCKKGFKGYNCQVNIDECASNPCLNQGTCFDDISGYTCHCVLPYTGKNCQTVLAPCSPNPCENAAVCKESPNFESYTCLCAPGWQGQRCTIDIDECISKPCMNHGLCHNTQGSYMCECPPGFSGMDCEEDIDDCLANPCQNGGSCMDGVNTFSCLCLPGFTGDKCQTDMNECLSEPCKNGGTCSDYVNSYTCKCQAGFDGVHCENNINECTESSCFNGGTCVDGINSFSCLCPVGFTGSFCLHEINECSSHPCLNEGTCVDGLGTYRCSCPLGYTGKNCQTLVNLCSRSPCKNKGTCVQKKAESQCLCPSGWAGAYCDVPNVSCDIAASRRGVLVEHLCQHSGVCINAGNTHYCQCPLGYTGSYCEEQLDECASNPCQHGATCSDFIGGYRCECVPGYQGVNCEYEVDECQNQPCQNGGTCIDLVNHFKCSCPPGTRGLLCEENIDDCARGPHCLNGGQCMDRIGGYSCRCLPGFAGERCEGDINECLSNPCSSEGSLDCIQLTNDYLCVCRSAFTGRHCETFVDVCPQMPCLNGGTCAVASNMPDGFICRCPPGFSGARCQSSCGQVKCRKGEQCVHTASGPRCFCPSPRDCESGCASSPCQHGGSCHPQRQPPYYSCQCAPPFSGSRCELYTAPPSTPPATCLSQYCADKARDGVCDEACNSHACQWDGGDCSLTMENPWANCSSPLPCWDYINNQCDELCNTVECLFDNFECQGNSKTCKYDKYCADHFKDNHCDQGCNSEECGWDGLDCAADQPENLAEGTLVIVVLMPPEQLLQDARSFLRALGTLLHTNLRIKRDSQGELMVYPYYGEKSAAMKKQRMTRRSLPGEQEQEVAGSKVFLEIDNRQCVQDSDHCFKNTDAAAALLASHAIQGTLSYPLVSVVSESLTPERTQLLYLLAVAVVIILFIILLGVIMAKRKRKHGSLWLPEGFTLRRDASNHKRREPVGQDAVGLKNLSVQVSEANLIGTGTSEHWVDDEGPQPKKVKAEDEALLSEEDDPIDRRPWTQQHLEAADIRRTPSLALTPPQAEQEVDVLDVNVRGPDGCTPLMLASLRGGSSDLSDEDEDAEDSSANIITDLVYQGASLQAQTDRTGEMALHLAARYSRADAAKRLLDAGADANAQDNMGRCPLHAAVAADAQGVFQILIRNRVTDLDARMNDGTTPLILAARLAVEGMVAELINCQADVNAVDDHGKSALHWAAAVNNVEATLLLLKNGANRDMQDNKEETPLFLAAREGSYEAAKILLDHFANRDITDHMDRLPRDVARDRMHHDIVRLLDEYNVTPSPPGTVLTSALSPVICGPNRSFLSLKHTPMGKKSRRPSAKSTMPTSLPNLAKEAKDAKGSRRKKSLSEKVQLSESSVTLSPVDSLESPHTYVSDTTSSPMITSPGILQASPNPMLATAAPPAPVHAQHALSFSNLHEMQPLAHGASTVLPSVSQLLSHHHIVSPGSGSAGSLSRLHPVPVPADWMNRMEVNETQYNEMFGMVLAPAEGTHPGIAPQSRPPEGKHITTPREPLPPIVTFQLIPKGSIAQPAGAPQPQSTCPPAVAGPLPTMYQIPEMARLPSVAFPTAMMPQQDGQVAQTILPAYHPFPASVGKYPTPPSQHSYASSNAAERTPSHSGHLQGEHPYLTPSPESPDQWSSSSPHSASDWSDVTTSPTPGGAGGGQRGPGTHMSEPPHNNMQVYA
Sequence of Pro-neuregulin-1, membrane-bound isoform (Homo sapiens) (Q02297 whole entry, looked up, the tested form may be a part, canonical isoform): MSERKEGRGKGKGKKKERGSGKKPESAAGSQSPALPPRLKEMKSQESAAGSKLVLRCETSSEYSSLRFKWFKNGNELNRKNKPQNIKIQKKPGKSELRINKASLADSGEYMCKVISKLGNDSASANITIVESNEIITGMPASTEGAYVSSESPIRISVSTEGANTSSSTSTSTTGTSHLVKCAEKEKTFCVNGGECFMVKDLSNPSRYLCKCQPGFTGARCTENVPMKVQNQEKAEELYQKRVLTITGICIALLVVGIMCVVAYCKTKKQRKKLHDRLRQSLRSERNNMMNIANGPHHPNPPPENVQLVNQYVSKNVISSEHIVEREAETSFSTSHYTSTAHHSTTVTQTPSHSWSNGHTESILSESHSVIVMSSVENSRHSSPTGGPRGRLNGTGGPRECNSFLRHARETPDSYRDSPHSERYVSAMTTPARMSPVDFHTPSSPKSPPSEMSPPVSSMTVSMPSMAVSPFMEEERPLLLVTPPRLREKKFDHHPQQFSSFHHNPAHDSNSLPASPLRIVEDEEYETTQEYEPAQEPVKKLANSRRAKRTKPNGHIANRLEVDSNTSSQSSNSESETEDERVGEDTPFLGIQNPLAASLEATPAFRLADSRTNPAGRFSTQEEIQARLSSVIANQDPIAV

Turning to `CC(C)c1ccc(NN2C(C(O)c3ccc(N(C)C)cc3)C=CC3C(=O)N(c4ccccc4)C(=O)C32)cc1` (stereo not given), the composite z-score in assay [1] is -0.145; in assay [2] it was 1.43; in assay [3], 0.0485; in assay [4], 0.405; in [5], 1.5; in [6], 1.88. Also, the composite z-score in [7] was 1.12; in assay [9] it was 1.46; in assay [10], -0.166; in assay [11], 1.56; in [15], 3.34; in assay [17] it was 0.188. Further, the composite z-score in assay [18] was 0.109; in assay [19], 1.03; in assay [20], -0.027. For the same compound, the z-score is 2.3 (inactive) in assay [8]; 0.372 (inactive) in assay [12]; 1.26 (inactive) in assay [13]; 0.197 (inactive) in assay [14]; -0.158 (inactive) in assay [16].
On to `COC(=O)[C@@]1(Cc2ccc(F)cc2)[C@H]2c3cc(C(=O)N4CCCC4)n(Cc4cccc5ccccc45)c3C[C@H]2CN1C(=O)c1ccccc1`, for which the composite z-score in [1] was determined as 0.242; in assay [2], 0.312; in assay [3] it was 0.148; in assay [4], 0.62; in assay [5], 1.57; in assay [6], 2.16. Further, the composite z-score was 1.35 in [7]; 0.558 in assay [9]; 0.762 in [10]; 0.187 in [11]; 3.85 in assay [15]; 0.698 in assay [17]. Moreover, the values for the composite z-score in assay [18], in assay [19] and in assay [20] were -0.275, 0.941 and 0.245, respectively. In addition, the z-score in assay [8] was 0.272 (inactive); in assay [12], 0.0247 (inactive); in [13], 0.702 (inactive); in assay [14] it was 0.307 (inactive); in assay [16], -1.48 (inactive).
Consider `[N-]=[N+]=NCc1ccccc1C[C@@]1(C(=O)N2CCOCC2)N=C(c2ccc(OCCCO)cc2)O[C@@H]1c1ccccc1CN=[N+]=[N-]`, for which the composite z-score turned out to be 0.998 in [1]; 0.232 in assay [2]; 0.266 in assay [3]; 1.01 in assay [4]; 1.52 in assay [5]; 1.91 in assay [6]. For the same compound, the composite z-score in assay [7] was determined as 1.37; in assay [9] it was 1.57; in assay [10], 0.156; in assay [11] it was 1.58; in [15], 3.28; in [17] it was 0.743. In addition, the composite z-score in assay [18] amounted to 0.631; in assay [19] it was 0.967; in assay [20] it was 0.662. The z-score in assay [8] was -3.63 (inactive); in assay [12] it was 0.466 (inactive); in assay [13], -0.559 (inactive); in assay [14], 28 (active); in assay [16] it was 0.291 (inactive).
Turning to `COc1cc2c(cc1OC)CN(C(=O)[C@@H]1[C@H]3C(=O)O[C@H](c4ccccc4)[C@H](c4ccccc4)N3[C@H](c3ccccc3OCCO)[C@@]13C(=O)Nc1ccc(C#CCNC(N)=O)cc13)CC2`, the composite z-score in [1] came to 0.309; in [2], 0.586; in [3], 0.0564; in [4], 0.837; in [5] it was 0.936; in assay [6], 0.852. Besides, the composite z-score in [7] was 1.07; in assay [9] it was 0.237; in assay [10] it was -0.074; in assay [11] it was 1.48; in [15], 2.61; in [17], 0.257. For the same compound, the composite z-score is 1.09 in assay [18], 1.08 in assay [19] and -0.0873 in assay [20]. The z-score in assay [8] was 0.297 (inactive); in [12], 0.443 (inactive); in assay [13] it was 1 (inactive); in assay [14], 3.09 (inactive); in assay [16], 0.912 (inactive).
In the case of `CC(=CC1CCCCC1)[C@@H](NC(=O)c1ccc(C(F)(F)F)cc1)c1ccc(-c2ccccc2)cc1`, the composite z-score was 0.21 in assay [1]; -0.259 in assay [2]; 0.0083 in assay [3]; -0.0821 in assay [4]; 0.0836 in [5]; 1.02 in assay [6]. The composite z-score is -0.54 in [7]; 0.112 in assay [9]; 0.57 in [10]; -0.211 in [11]; -0.192 in assay [15]; 0.0943 in [17]. The figures for the composite z-score in assay [18], in assay [19] and in [20] were 0.0323, -0.779 and 0.0353, respectively. Further, the z-score in [8] is 0.235 (inactive); in assay [12], 0.537 (inactive); in [13], -0.91 (inactive); in assay [14], -0.938 (inactive); in [16], -1.33 (inactive).
As for `COC(=O)[C@@]1(Cc2ccccc2)[C@H]2c3cc(C(=O)N4CCCC4)n(Cc4ccc(C)o4)c3C[C@H]2CN1C(=O)c1ccccc1`, the composite z-score was 0.385 in assay [1]; 0.225 in assay [2]; -0.162 in assay [3]; 0.0426 in [4]; 1.54 in [5]; 1.37 in assay [6]. Besides, the composite z-score in assay [7] is 0.476; in assay [9], 0.935; in assay [10], 0.259; in assay [11] it was -0.179; in assay [15], 2.6; in [17] it was -0.0127. Further, the composite z-score in assay [18] amounted to 0.231; in [19], 0.622; in assay [20] it was 0.0226. Further, the z-score in [8] was 0.0318 (inactive); in assay [12] it was -0.619 (inactive); in assay [13], 0.122 (inactive); in assay [14] it was -0.564 (inactive); in assay [16], -0.564 (inactive).
